# In the supplement of paper PMC13380429:
# Unmarked numbers belong to inactive results.
# Tested on: Vero E6 infected with SARS-CoV-2
# Assay: SARS-CoV-2 infection rate relative to infected DMSO; higher = more infection, active = 60 or less
# Details: 24 h
row,SMILES,SARS-CoV-2 infection rate
1,CCCCCCCCNC(C)C(O)c1ccc(SC(C)C)cc1 (stereo not drawn) [suloctidil] (10 µM),21.5% (active)
2,CN(C)CCOc1ccc(/C(=C(/CCCl)c2ccccc2)c2ccccc2)cc1 [toremifene] (0.833333 µM),112%
3,CCc1cccc(CC)c1NC(=O)CN(CC(=O)O)CC(=O)O [etifenin] (10 µM),109%
4,C[C@@H](NCCCc1cccc(C(F)(F)F)c1)c1cccc2ccccc12 [cinacalcet] (10 µM),20% (active)
5,C#C[C@]1(O)CC[C@H]2[C@@H]3CCC4=CC(=O)CC[C@@H]4[C@H]3CC[C@@]21C [Norethindrone (Norethisterone)] (10 µM),112%
6,CCCCS(=O)(=O)N[C@@H](Cc1ccc(OCCCCC2CCNCC2)cc1)C(=O)O [tirofiban] (10 µM),110%
7,Nc1ncnc2c1ncn2[C@@H]1O[C@H](CO)[C@@H](O)[C@H]1O [adenosine] (10 µM),109%
8,[N-]=[N+]=N[C@]1(CO)O[C@@H](n2ccc(N)nc2=O)[C@H](O)[C@@H]1O (10 µM),109%
9,COc1ccccc1N1CCN(CCCCN2C(=O)c3ccccc3C2=O)CC1 (10 µM),99%
10,Cc1cnc(C(=O)N[C@H]2CCCCC/C=C\[C@@H]3C[C@@]3(C(=O)NS(=O)(=O)C3CC3)NC(=O)[C@@H]3C[C@@H](Oc4nc5ccccc5c5ccccc45)CN3C2=O)cn1 [paritaprevir] (10 µM),98%
11,Cc1cc2c(C(N)=O)cccc2n1-c1nc2c(c(NCc3ccccc3)n1)COCC2 (10 µM),116%
12,Cn1c(=O)cc(N2CCC[C@@H](N)C2)n(Cc2cc(F)ccc2C#N)c1=O [trelagliptin] (10 µM),99%
13,CC(=O)S[C@@H]1CC2=CC(=O)CC[C@]2(C)[C@H]2CC[C@@]3(C)[C@@H](CC[C@@]34CCC(=O)O4)[C@H]12 [spironolactone] (10 µM),98.5%
